Drawing on PubChem BioAssay (NCI), this text covers growth for 13 compounds.

“And” between values parts separate entries of the source, which are not always exact repeats. Equal entries are not always repeated. This is part of a sample that, as a whole, favours compounds with a hit. Of some 83,000 tested, about 20% had one in any assay.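 96-well plates, one dose, 48 hours. Percent growth reported; active if below 10.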 The source made the active and inactive calls.

Experiment in all cases: NCI-60 one-dose screen, 48 h (100 = growth as untreated, 0 = no growth, -100 = all killed)
Common to all, as to conditions: 10 µM unless noted

Experiment [1] concerns SR leukemia.
In experiment [2] the test system is RPMI-8226 leukemia.
Experiment [3] relates to OVCAR-8 ovarian.
In experiment [4] the test system is OVCAR-4 ovarian.
Experiment [5] concerns SK-OV-3 ovarian.
The test system of experiment [6] is IGROV1 ovarian.
For experiment [7], the system named is OVCAR-3 ovarian.
For experiment [8], the system named is HS 578T breast.
Experiment [9] deals with NCI/ADR-RES ovarian.
In experiment [10] the test system is OVCAR-5 ovarian.

Consider `Cc1cc2nc(CS)[nH]c2cc1C`, for which the growth in experiment [1] was 45.9% (inactive); in [2] it was 28.7% (inactive); in experiment [3], 96.5% (inactive); in [4], 85.5% (inactive); in experiment [5], 87.1% (inactive); in [6], 74.5% (inactive). Also, the growth in experiment [7] was 82.6% (inactive); in [8] it was 103% (inactive); in experiment [9], 95.7% (inactive).
With `CN(C)c1ccc(N=Nc2cccc3ccccc23)cc1`, the growth in experiment [1] was 111% (inactive); in experiment [2], 72.5% (inactive); in experiment [3], 94.8% (inactive); in [4] it was 81.4% (inactive); in experiment [5], 80.1% (inactive); in [6], 67.2% (inactive). The values for the growth in [7], in experiment [8] and in experiment [9] were 84.3% (inactive), 95% (inactive) and 102% (inactive), respectively.
`Nc1ccc(SSc2ccc(N)cc2)cc1`: the growth in experiment [1] was 104% (inactive); in [2] it was 102% (inactive); in experiment [3], 88% (inactive); in experiment [10] it was 101% (inactive); in experiment [5], 114% (inactive); in [6], 108% (inactive). Besides, the growth in experiment [7] was 114% (inactive); in experiment [8], 109% (inactive); in experiment [9] it was 97.5% (inactive).
As to `O=C(/C=C/C=C/c1ccccc1)c1ccco1`, the growth in [1] is 16.7% (inactive); in experiment [2], 10.8% (inactive); in [3] it was 89.1% (inactive); in experiment [10], 108% (inactive); in [5], 105% (inactive); in experiment [6], 64.8% (inactive). Moreover, the growth in experiment [7] was 85.6% (inactive); in [8] it was 62.6% (inactive); in [9], 91.3% (inactive).
As to `O=C1C2=C(Nc3cc([N+](=O)[O-])ccc3N2)OC1c1c2ccccc2cc2ccccc12` (centres undefined), the growth in experiment [1] was 23.5% (inactive); in experiment [2] it was 15% (inactive); in experiment [3], 47.5% (inactive); in [4] it was 50% (inactive); in [5], 104% (inactive); in experiment [6], 52.3% (inactive). The growth was 69.4% (inactive) in [7], 73.6% (inactive) in experiment [8] and 38.3% (inactive) in [9].
For the compound `Nc1ncnc2c1ncn2C1OC(CO)C(O)C1O` (centres undefined), the growth in experiment [1] was 98.7% (inactive) and 21% (inactive) and 87.3% (inactive); in experiment [2] it was 101% (inactive) and 77.5% (inactive) and 112% (inactive); in [3], 93.5% (inactive) and 56% (inactive) and 105% (inactive); in [10], 122% (inactive) and 127% (inactive); in [5] it was 104% (inactive) and 100% (inactive); in experiment [6] it was 109% (inactive) and 104% (inactive). Moreover, the growth was 125% (inactive) and 77.9% (inactive) in [8]; 110% (inactive) and 72% (inactive) in [9].
As to `O=[N+]([O-])c1ccc2c(N=Nc3ccc4ccccc4c3O)c(O)cc(S(=O)(=O)O)c2c1`, the growth in [1] was 90.3% (inactive); in experiment [2] it was 96.8% (inactive); in experiment [3], 70.5% (inactive); in [10] it was 106% (inactive); in experiment [5], 90% (inactive); in experiment [6], 61.7% (inactive). Moreover, the growth in experiment [7] was 41.4% (inactive); in [8], 105% (inactive); in [9] it was 86.1% (inactive).
With `CC(=O)ON=C1C=CC(=C(C#N)c2ccccc2)C=C1`, the growth is 17.4% (inactive) in [1]; 18.7% (inactive) in experiment [2]; 2.27% (active) in experiment [3]; 123% (inactive) in [10]; 55.7% (inactive) in experiment [5]; 2.9% (active) in experiment [6]. Further, the growth in experiment [8] is 15.5% (inactive); in experiment [9], -10.8% (active).
Regarding `NC(=S)N/N=C/c1ccc(Cl)s1`, the growth was 95.6% (inactive) in [1]; 100% (inactive) in [2]; 106% (inactive) in experiment [3]; 111% (inactive) in experiment [10]; 109% (inactive) in [5]; 106% (inactive) in experiment [6]. The growth is 105% (inactive) in [7], 103% (inactive) in experiment [8] and 108% (inactive) in [9].
`COC(=O)Nc1nc2ccc(C(=O)c3ccccc3)cc2[nH]1`: the growth is 19.8% (inactive) and 2.51% (active) in experiment [1]; 45.5% (inactive) and -31.7% (active) in [2]; 22% (inactive) and 20.6% (inactive) and 22.1% (inactive) in [3]; 20.7% (inactive) and 47.1% (inactive) in experiment [10]; 22.8% (inactive) and 28.9% (inactive) and 32.6% (inactive) in experiment [5]; 43.2% (inactive) and 13.7% (inactive) and -39.8% (active) in [6]. Also, the growth in experiment [8] is 35.5% (inactive) and 15.8% (inactive) and 21.6% (inactive); in [9] it was -28.8% (active) and 4.68% (active) and -3.41% (active).
As to `Cc1ccc(N=C=C(c2ccccc2)c2ccccc2)cc1`, the growth is 22.9% (inactive) in [1]; 16.6% (inactive) in [2]; 70% (inactive) in [3]; 103% (inactive) in experiment [4]; 112% (inactive) in [5]; 57.2% (inactive) in experiment [6]. In addition, the growth in experiment [7] is 118% (inactive); in [8] it was 91.1% (inactive); in experiment [9] it was 81.2% (inactive).
Turning to `COc1cc(NS(C)(=O)=O)ccc1Nc1c2ccccc2nc2ccccc12`, the growth is 19.4% [2.5 µM] (inactive) in experiment [1]; 11.3% [2.5 µM] (inactive) in [2]; 28.8% (inactive) and 23.2% (inactive) and 27.8% (inactive) in [3]; 87.8% [2.5 µM] (inactive) in [4]; 32.5% [2.5 µM] (inactive) in experiment [5]; 48.6% [2.5 µM] (inactive) in experiment [6]. Moreover, the figures for the growth in experiment [7], in [8] and in experiment [9] were 58.7% [2.5 µM] (inactive), -6.75% [2.5 µM] (active) and 70.2% [2.5 µM] (inactive), respectively.
For the compound `O=C(Oc1cccc2cccnc12)c1ccccc1`, the growth in [1] was 43.7% (inactive); in [2] it was 83.3% (inactive) and 113% (inactive); in [3], 84.9% (inactive) and 98.6% (inactive); in experiment [4], 84.6% (inactive) and 116% (inactive); in experiment [5], 106% (inactive); in experiment [6] it was 113% (inactive). In addition, the growth was 7.19% (active) and 115% (inactive) in experiment [7]; 74.9% (inactive) and 123% (inactive) in experiment [8]; 87% (inactive) and 106% (inactive) in experiment [9].
